The values below come from PubChem BioAssay (NCI).

The panel holds about 79,000 compounds, 15% with a hit somewhere; the sample as a whole holds those more often. A number with no mark means an inactive call. Activity calls are given as the source filed them. No stated cut-off is given here; in the data, active means growth inhibition above about 70%; inactive means the rest.

The assay is described as follows: NCI Yeast Anticancer Drug Screen. Data for the wt1 strain (AID 149).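 Further: 0% = growth of vehicle-treated wt1 cultures.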 Particulars: S. cerevisiae wt1 strain (SPY 50644) growth inhibition, active compounds read high. The procedure: Growth inhibition of yeast strains with defined genetic alterations is measured as a screen for potential anti-cancer activity. Selected strains with alterations in DNA damage repair or cell cycle control were exposed to compounds and growth inhibition was measured relative to vehicle treated controls. The strain used in this assay is wt1

For `O=[N+]([O-])c1ccc(N2CCC(CCCC3CCN(c4ccc([N+](=O)[O-])cc4[N+](=O)[O-])CC3)CC2)c([N+](=O)[O-])c1`, the growth inhibition runs as follows: (at 1.2 µM) -6%; (at 3.7 µM) -1%; (at 11.0 µM) 5%; (at 33.0 µM) 11%; (at 100.0 µM) 11%.
On to `COc1cc(O)c2c(O)c3c(c4c2c1[C@]1(C4)C(C)=CCCC1(C)C)[C@H](O)[C@@]1(O)CC(=O)C(C(N)=O)=C(O)[C@@]1(O)C3=O`, for which the growth inhibition runs as follows: (at 1.2 µM) -16%; (at 3.7 µM) 56%; (at 11.0 µM) 98% (active); (at 33.0 µM) 97% (active); (at 100.0 µM) 93% (active).
Taken in the same sequence, the figures for `[O-][n+]1c2cccc(O)c2[n+]([O-])c2cccc(O)c21` were 2%, 2%, 7%, 10% and 15%.
Taken in the same sequence, the figures for `CC[PH+](CC)CC.CC[PH+](CC)CC.[Au]` were 6%, 30%, 36%, 43% and 98% (active).
Taken in the same sequence, the figures for `C=CC[N+]12CN3CN(CN(C3)C1)C2` were -10%, -28%, -21%, -23% and 41%.
With `NCCc1ccc(OCc2ccccc2)c(OCc2ccccc2)c1`, the growth inhibition reads like this: (at 1.2 µM) 0%; (at 3.7 µM) -6%; (at 11.0 µM) -28%; (at 33.0 µM) 74% (active); (at 100.0 µM) 97% (active).
As to `O=C(O)CCCOc1cc(Cl)c(Cl)cc1Cl`, the growth inhibition by setting is: (at 1.2 µM) -1%; (at 3.7 µM) -9%; (at 11.0 µM) 2%; (at 33.0 µM) 22%; (at 100.0 µM) 71% (active).
Taken in the same sequence, the figures for `NC1=NCC(c2ccc(Cl)cc2)O1` (stereo not given) were -5%, -4%, -7%, -5% and 3%.
